# Screens as filed in PubChem.
# In the library only some 4.8% were active in any assay of this set; here they are far more common.
# hcDAF-12 act: activators of H. contortus DAF-12 nuclear receptor; HEK293 hcDAF-12 lit1-tk-luc reporter, luminescence; 0% DMSO, 100% Δ7-dafachronic acid; 1.4% of 370,000 active; activation, % at 6.8 µM; AID 652067;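 active = activation above the mean of all tested compounds plus 3 SD, cut at about 5.5% in these data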;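 note: 100% = response to 3 µM Δ7-dafachronic acid high control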
# hgDAF12 agonist: activates the H. glycines DAF-12 receptor ligand-binding domain | HEK293 GAL4-hgDAF12 UAS-luciferase reporter, agonist luminescence; normalized to butyrate control | activation, % at 6.8 µM | 1.8% of 370,000 active | AID 687014;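 active = activation above a cutoff set at the mean of all screened compounds plus 3 SD, cut at about 10% in these data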;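 note: 0% = DMSO wells and 100% = sodium butyrate wells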
# SMARCA2 act: increases SMARCA2 function in MMTV reporter cells | MG213 cells, MMTV-luciferase reporter, dexamethasone, overnight | activation, % at 9.1 µM | 1% of 370,000 active | AID 652017; in the data active = activation above about 7.8%;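 note: 0% = vehicle wells and 100% = reference activator wells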
# ssDAF12 agonist: activates DAF-12 receptor from parasite S. stercoralis | HEK293 ssDAF-12/GRIP1 lit1-tk-luc reporter, luminescence; % of 3 µM dafachronic acid response | activation, % at 6.8 µM | 1% of 370,000 active | AID 652126;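 active = activation above the mean over all tested compounds plus 3 SD, cut at about 0.9% in these data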;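 note: 0% = DMSO-only wells and 100% = 3 µM delta7-dafachronic acid wells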
# DAX1 inh-1: DAX1 (NR0B1) inhibition, primary screen | HEK293T StAR-luciferase reporter, SF-1/DAX-1 repression relief | inhibition, % at 6.8 µM | 1.1% of 370,000 active | AID 652010;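 active = inhibition above the mean over all tested compounds plus 3 SD, cut at about 3.6% in these data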;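 note: 0% = DAX-1 cells with DMSO and 100% = cells lacking DAX-1 with DMSO; higher inhibition means more luminescence from relief of DAX-1 repression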
# DAX1 inh-2: inhibitors of human orphan nuclear receptor DAX1 (NR0B1). P51843. HEK293 Gal4-DAX1 luciferase reporter, luminescence. inhibition, % at 6.75 µM. 0.99% of 340,000 active;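 active = inhibition above the mean over all tested compounds plus 3 SD, cut at about 4.2% in these data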;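 note: 0% = DAX1-transfected cells with DMSO and 100% = empty-vector control cells with DMSO; inhibition shows as a rise in luminescence from relieved DAX1 repression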
# Target sequence (P51843 207-470 limits assumed): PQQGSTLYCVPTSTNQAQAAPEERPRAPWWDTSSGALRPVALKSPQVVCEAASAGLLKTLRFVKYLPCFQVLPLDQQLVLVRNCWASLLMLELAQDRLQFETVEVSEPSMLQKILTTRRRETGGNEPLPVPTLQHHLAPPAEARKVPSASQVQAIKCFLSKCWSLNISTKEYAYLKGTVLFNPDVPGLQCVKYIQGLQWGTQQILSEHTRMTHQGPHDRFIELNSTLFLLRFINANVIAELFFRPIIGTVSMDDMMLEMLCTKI
# The depositor's hits bear a star; . = no result given.
SMILES,hcDAF-12 act,hgDAF12 agonist,SMARCA2 act,ssDAF12 agonist,DAX1 inh-1,DAX1 inh-2
CCCCCN1CCCCC(NC(=O)c2ccc(C)cc2)C1=O (stereo unspecified),3,2,-1,-1,0,.
S=C(N/N=C/c1ccc(Br)cc1)N1CCCCC1,3,10,4,1.2*,2,6.7*
O=C(c1ccccc1)n1ccc2ccc(-c3ccc4ccn(Cc5ccccc5)c4c3)cc21,2,11*,-3,0,-1,.
COc1ccc(-c2nc3c4ccccc4ccn3c2Cc2ccc(C)cc2)cc1OC,6.3*,3,4,0,-2,.
O=c1c(-c2ccc(Cl)cc2)[n+]([O-])c2ccccc2n1O,0,2,1,0,0,-1
Cc1cc(NCCN2CCOCC2)n2ncc(-c3ccccc3)c2n1,4,6,7,0,2,3
CCCc1cc(=O)oc2cc(OCC(=O)N3CCC(C(N)=O)CC3)ccc12,0,0,1,-1,-1,6.3*
Cc1noc(C)c1C(C)C1=CCCCC1 (stereo unspecified),-2,4,1,-1,-1,.
COc1ccc(-n2c(SCC(=O)Nc3ccccc3-c3ccccc3)nnc2-c2ccccn2)cc1,-1,1,-7,-2,0,.
COc1ccc(NC(=O)c2cccc(OC(F)F)c2)cc1Cl,1,11*,2,-2,2,-1
CCOC(=O)C1CCCN(C(=O)c2ccc(-c3ccccc3Cl)o2)C1 (stereo unspecified),0,7,7,0,4.3*,0
O=S(=O)(c1ccccc1)N1CCCc2nc(-c3ccccc3)ccc21,1,0,-4,-1,1,.
NC(=O)[C@@H]1CCCN1C(=O)[C@H]1O[C@@H](n2ccc(N)nc2=O)[C@H](O)[C@@H]1O,-1,-1,-3,0,0,.
COCCn1c(SCC(=O)Nc2ccc(F)cc2)nc2c([nH]c3ccccc32)c1=O,5,3,-3,0,0,-1
CO[C@H]1O[C@H](CBr)[C@@H](OC(=O)c2ccccc2)[C@H](O)[C@H]1O,-2,-1,-1,-1,0,2
CCCc1[nH][nH]c(=O)c1C(c1cccc(Cl)c1)C(C#N)C#N (stereo unspecified),-2,0,-2,-1,1,4.5*
COC(=O)C(Cc1ccccc1)NC(=O)c1ccc(C)cc1 (stereo unspecified),0,7,2,1.3*,0,-1
COC(=O)c1ccc(NC(=O)c2ccc(NS(=O)(=O)c3cccc4cccnc34)cc2)cc1,.,.,.,.,.,0
Cc1ccc(CCNC(=O)C2CCN(S(=O)(=O)N3CCC4(CC3)OCCO4)CC2)cc1,6.0*,1,0,-2,0,0
Cc1ccc(C)c(C(=O)NC2CC(C)(C)NC(C)(C)C2)c1,-2,1,4,-1,-1,1
CC(C)c1ccc(NC(=O)c2ccccc2NC(=O)C2CCCCC2C(=O)O)cc1 (stereo unspecified),0,9,6,1,2,5.4*
CC(=O)Nc1ccc(C(=O)Nc2ccc3c(c2)OCCO3)cc1,-1,0,-2,-1,0,-1
O=C(Nc1nc2c(s1)CCCC2)c1ccc(Br)s1,6.2*,10,-2,-1,1,1
C[C@@H]1[C@@H](c2ccccc2)OC(O)([C@H](Cc2ccccc2)NC(=O)OC(C)(C)C)CN1C (stereo partly specified),-1,2,.,-2,.,.
c1ccc(-c2nc(-c3ccccn3)no2)cc1,6.4*,3,-2,-1,3,-4
SMILES,hcDAF-12 act,hgDAF12 agonist,SMARCA2 act,ssDAF12 agonist,DAX1 inh-1,DAX1 inh-2
O=C(COc1ccc2c(c1)OCO2)Nc1ccccc1F,4,13*,6,0,3,4
COc1ccc(S(=O)(=O)N2CCOC23CCN(S(=O)(=O)c2ccccc2)CC3)cc1,-1,2,-1,-1,1,4.3*
O=c1c2ccc(F)cc2nc2sc(Nc3ccc4c(c3)CCC4)nn12,2,11*,.,0,.,.
Cn1ncc([N+](=O)[O-])c1C(=O)N/N=C/c1c[nH]c2ccccc12,4,3,-2,0,-1,1
COc1oc(-c2ccccc2)nc1C(F)(F)F,-1,0,-1,0,1,4.3*
CN(Cc1ccccc1)C(=O)OCc1cn(Cc2ccc(F)c(F)c2)nn1,0,2,-3,-1,0,.
Cc1cc2nc(-c3ccc(F)cc3)c(Cc3ccccc3)n2c(C)c1Br,5,1,3,0,-1,.
COC(=O)[C@H]1[C@@H](O)[C@@]2(O)c3c(OC)cc(OC)cc3O[C@@]2(c2ccc(OC)cc2)[C@@H]1c1ccc(F)cc1,-5,-14,-10,-2,-7,.
COC(=O)[C@]12C[C@H](CC(=O)NCCCN3CCCC3=O)C(=O)N(Cc3ccco3)C1=C[C@H](C1CCCC1)O[C@@H]2C,1,-1,-1,-1,0,.
CCCc1cc(C(=O)Nc2nnc(C)s2)cs1,3,11*,4,0,3,2
Cc1cc(C)c(C)c(OCC(=O)O/N=C(\N)c2ccccn2)c1,-1,1,1,-1,0,0
CN(C)c1ccc(C(=S)NC2CCCCC2)cc1,4,13*,6,0,4.3*,5.1*
CCOc1ccc(NC(=O)c2cc3ccccc3cc2O)cc1,1,6,5,1.2*,0,0
COc1cccc(C(=O)NNC(=O)c2ccc(NS(=O)(=O)c3cccs3)cc2)c1OC,-1,3,-2,0,0,0
CC(C)N1CCc2c(sc(NC(=S)NC(=O)c3ccccc3)c2C#N)C1,8.3*,4,3,-2,1,2
C=CCn1c(SCC(=O)O)nnc1-c1ccco1,1,0,-2,-2,0,.
CCOC(=O)C1=C(C(=O)OCC)C2N(Cc3ccc(Br)cc3)c3ccccc3[C@@]23C[C@@H](C(=O)OC)N(S(=O)(=O)c2ccc(OC)cc2)C3=N1 (stereo partly specified),-3,1,-2,0,1,.
O=C(CSc1nnc(-c2ccc(O)cc2)n1Cc1ccco1)c1ccccc1,-2,-2,1,-1,0,-1
CC(C)=CCCC1(C)C=Cc2c(c(C)cc3c2[nH]c2cc(O)ccc23)O1 (stereo unspecified),0,-1,1,1,1,4.9*
O=C(CSc1nc2ccccc2n1Cc1ccccc1Cl)NN=C/C(Br)=C/c1ccccc1,-2,-3,-4,-2,-2,.
O=C(N/N=C/c1c[nH]c2ccccc12)c1ccc(O)c(O)c1,5,2,-1,0,0,1
CCN(CC)CCCNC(=O)CNC(=O)c1nn(-c2ccc(OC)c(OC)c2)c(=O)c2ccccc12,-1,1,0,-1,0,1
O=C(/C=C1\OCc2ccccc21)OCc1ccccc1,5,12*,0,0,2,.
